Only some compounds are listed: those with a hit (about 0.55% of all), similar ones and a draw of the others.
TRPV1 ag – HTS Assay for Compounds that Act as Agonists of the Vanilloid Receptor 1 | Transient receptor potential cation channel subfamily V member 1 (Homo sapiens), Q8NER1 | TRPV1-expressing cells, Fluo-8 calcium influx, agonist mode | activation, % at 8.33 µM | hit rate 0.19% among 320,000 | AID 540275, 2011; in the data active means activation above about 80%; inconclusive means between about 30% and that limit; further: 0% is about no effect
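TRPV1-expressing cells were cultured overnight at 35.5C and loaded with Fluo-8 calcium dye for 40 to 90 min at room temperature. After a 10 s baseline, compound was added and calcium influx was read kinetically for 3 min (ex 480/em 520 nm).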
TRPV1 potentiator – HTS Assay for Compounds that Act as Potentiators of the Vanilloid Receptor 1; TRPV1-expressing cells, Fluo-8 calcium influx, capsaicin EC20 potentiation; potentiation, % at 8.33 µM; Transient receptor potential cation channel subfamily V member 1 (Homo sapiens), Q8NER1; hit rate 0.02% among 320,000; in the data active means potentiation above about 80%; inconclusive means between about 30% and that limit; further: 0% is about no effect
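TRPV1-expressing cells were cultured overnight at 35.5C and loaded with Fluo-8 calcium dye for 40 to 90 min at room temperature. After a 10 s baseline, compound was added and calcium influx was read kinetically for 3 min (ex 480/em 520 nm).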
A-T KAP1 phos – qHTS Assay for Identifying a Potential Treatment of Ataxia-Telangiectasia; hit rate 0.19% among 320,000; Potency, µM (top dose mostly 57.5 µM), for inactives: at the top dose activation, hits mostly activators; F2112 A-T fibroblasts, KAP-1 phosphorylation AlphaLISA; neocarzinostatin DNA damage 30 min before lysis; AID 485349, 2010; further: potency means the concentration at half of the fitted maximal effect; % of control where 0% means no effect; nearly all actives have a fitted effect of over 45% in size
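ATM-like activity read as KAP-1 phosphorylation via AlphaLISA donor/acceptor antibody pairs after lysis and 6 hr at 25C. Cells were ATM-null patient fibroblasts (F2112, hTERT), dosed 60 min, then exposed to the DSB inducer NCS for 30 min.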
IMPase Li cell – qHTS Assay for Identifying the Cell-Membrane Permeable IMPase Inhibitors: Potentiation with Lithium | CHO-M1 cells, IP1 TR-FRET (IP-One), carbachol + lithium | Potency, µM (series often up to 59.4 µM), without a hit: at the top dose activity, negative = IMPase inhibition, hits mostly inhibitors | hit rate 0.35% among 210,000 | AID 1457, 2008;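 further: IP1 builds up when IMPase is blocked and the TR-FRET signal falls; potency means the concentration at half of the fitted maximal effect; plate controls were basal vehicle for no effect and high inhibitor control for full effect; nearly all actives have a fitted effect of over 50% in size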
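Concentration–response in CHO-M1 cells, lithium-potentiated; 30 min at 37C. IP1 detected by competitive TR-FRET after 10 min lysis at RT. Hill-fitted AC50.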
Numbers without * were called inactive; [ ] = dose if it differs, or a comment. Unless noted, the call rests on the fitted dose curve; in most records, active means well fitted curve in the direction sought with a large enough effect; inconclusive means small, poorly fitted or top-dose-only effect, or another doubt; inactive means no such curve, though single readings can be large; an effect the other way counts as inactive or inconclusive.

Screening O=C(O)C(Cc1ccccc1)Cc1ccccc1 returned IMPase Li cell -3%.
O=C(Nc1ccccc1)c1cc(-c2ccccc2Cl)no1 was read as TRPV1 ag 85*, TRPV1 potentiator -6, A-T KAP1 phos -11% and IMPase Li cell -5%[38.3 µM].
O=C(NCCc1csc(-c2cccnc2)n1)c1c(F)cccc1F was read as TRPV1 ag 2, TRPV1 potentiator 19 and A-T KAP1 phos 40µM*.
For CCN(CC)CCOC(=O)c1ccc(NC(=O)/C=C/c2cccs2)cc1 the results were TRPV1 ag 15, TRPV1 potentiator -29, A-T KAP1 phos -1% and IMPase Li cell 14%.
`CCc1nnc(NC(=O)CSc2ccc(-c3cccs3)nn2)s1` gave TRPV1 ag 7, TRPV1 potentiator 15, A-T KAP1 phos 6% and IMPase Li cell 4µM*.
For COC(=O)Sc1nnc(-c2ccc(Br)cc2)o1 the results were TRPV1 ag 0, TRPV1 potentiator 1, A-T KAP1 phos -3% and IMPase Li cell 10µM*.
For CC1(C)OC(=O)C2(Cc3ccccc3N3CCCC32)C(=O)O1 (centres undefined) the results were TRPV1 ag -3 and TRPV1 potentiator 2.
O=S(=O)(Nc1cccc2ccccc12)c1cccc2ccccc12 was read as TRPV1 ag 4 and TRPV1 potentiator 9.
CCc1nnc(NC(=O)CSc2nc(-c3ccccc3)cc(-c3ccc(F)cc3)c2C#N)s1 was read as TRPV1 ag -1, TRPV1 potentiator 23, A-T KAP1 phos -8% and IMPase Li cell 10µM*.
Screening O=C(CCS(=O)(=O)c1ccccc1)Nc1ccc(-c2nc3ccccc3s2)c(O)c1 returned TRPV1 ag -5, TRPV1 potentiator -6, A-T KAP1 phos 4% and IMPase Li cell 11µM*.
`O=C(N/N=C/c1ccc(Br)s1)c1ccccn1` gave TRPV1 ag 87*, TRPV1 potentiator -19, A-T KAP1 phos 3% and IMPase Li cell -5%.
Screening CC(C)(C)OC(=O)NCCCCC1=CC2=CC(=O)C(C)(OC(=O)C3CCCC3)C(=O)C2=CO1 (centres undefined) returned IMPase Li cell 6%.
Screening CCN(CC)c1ccc2cc(-c3nc(-c4ccc(OC)cc4)cs3)c(=O)oc2c1 returned TRPV1 ag inconclusive, TRPV1 potentiator 3, A-T KAP1 phos 25µM* and IMPase Li cell -11%.
Cn1ncc([N+](=O)[O-])c1C(=O)Nc1nc2ccccc2n1CCN1CCCCC1 was read as TRPV1 ag 7, TRPV1 potentiator 19, A-T KAP1 phos -2% and IMPase Li cell 7.9µM*.
For COc1cc2nc(=S)n3[nH]c(CCn4nc(C)cc4C)nc3c2cc1OC the results were TRPV1 ag 3, TRPV1 potentiator 11, A-T KAP1 phos 3% and IMPase Li cell 10µM*.
Screening COc1ccc(Nc2nc(NCc3ccco3)nc(N3CCOCC3)n2)cc1 returned TRPV1 ag 86*, TRPV1 potentiator -10 and A-T KAP1 phos -8%.
For Cc1ccc(O)c(N=CC2=C(O)c3ccccc3C2=O)c1 the results were TRPV1 ag 0, TRPV1 potentiator 14, A-T KAP1 phos -5% and IMPase Li cell 10µM*.
For Cc1ccc(C)c(/C(O)=C2\C(=O)C(=O)N(CCCN3CCOCC3)C2c2cccnc2)c1 (centres undefined) the results were TRPV1 ag -2, TRPV1 potentiator 13, A-T KAP1 phos -5% and IMPase Li cell 29%[38.3 µM].
Screening Cc1ccc(S(=O)(=O)Nc2ccccc2C(=O)c2ccc(C)c(C)c2)cc1 returned IMPase Li cell 14%.
For O=C1C2=C(C(=O)c3ccccc31)C1O[C@](CCCCN3C(=O)c4ccccc4C3=O)(Cc3c1ccc1ccccc31)O2 the results were TRPV1 ag inactive, TRPV1 potentiator inactive and A-T KAP1 phos -5%[11.5 µM].
`O=C(c1ccc(-c2nc3ccccc3s2)o1)N1CCN(c2ccccc2O)CC1` gave TRPV1 ag 2, TRPV1 potentiator -2 and A-T KAP1 phos 5%.
CC(=O)c1oc2ccccc2c1NC(=O)CCCN1C(=O)c2ccccc2C1=O was read as TRPV1 ag 0, TRPV1 potentiator 12, A-T KAP1 phos -6% and IMPase Li cell 13µM*.
`CCc1nc(Nc2ccc(F)cc2)c2oc3ccccc3c2n1` gave TRPV1 ag inconclusive, TRPV1 potentiator 5 and A-T KAP1 phos 6%.
For CC1C/C(=C/c2cccn2C)C(=O)/C(=C/c2cccn2C)C1 (centres undefined) the results were TRPV1 ag 100*, TRPV1 potentiator -3, A-T KAP1 phos -1% and IMPase Li cell 36%[38.3 µM].
For COc1ccc(CCNC2=NCCS2)cc1 the results were TRPV1 ag 0, TRPV1 potentiator 7, A-T KAP1 phos 9% and IMPase Li cell 13%[38.3 µM].
`CN(C)c1ccc(/C=N\NC(=O)c2cnc3ccccc3c2)cc1` gave IMPase Li cell 0%.
For Nc1cccc2c1C(=O)N(Cc1cccc(Cl)c1)C2=O the results were TRPV1 ag 13, TRPV1 potentiator 20, A-T KAP1 phos 25% and IMPase Li cell -5%.
Cc1nn(C)c(C(=O)Nc2ccc(S(=O)(=O)NC34CC5CC(CC(C5)C3)C4)cc2)c1Br was read as TRPV1 ag 2, TRPV1 potentiator 81*, A-T KAP1 phos 0% and IMPase Li cell 3%.
`O=C(O)c1ccccc1-c1c2ccc(=O)cc-2oc2cc(O)ccc12` gave IMPase Li cell -29%.
Screening COc1cccc2cc(C(=O)C3=C(O)C(=O)N(Cc4ccco4)C3c3cccnc3)oc12 (centres undefined) returned TRPV1 ag 3, TRPV1 potentiator 0, A-T KAP1 phos 5% and IMPase Li cell 10µM*.
Screening CCc1nc(Nc2ccccc2)c2oc3ccccc3c2n1 returned TRPV1 ag 84*, TRPV1 potentiator -7, A-T KAP1 phos 1% and IMPase Li cell 36%[38.3 µM].
Screening COc1cc(/C=N/Nc2nc(=O)[nH]nc2C)ccc1O returned TRPV1 ag 0, TRPV1 potentiator -14 and A-T KAP1 phos -50%.
Screening COc1ccc(Nc2nc(C)nc3c2oc2ccccc23)cc1 returned TRPV1 ag 98*, TRPV1 potentiator -14 and A-T KAP1 phos 0%.
For Cc1cc(C(=O)Nc2ccc([N+](=O)[O-])cn2)cs1 the results were TRPV1 ag 83*, TRPV1 potentiator -36 and A-T KAP1 phos 9%.
For COc1ccc(-n2nc3cc(C)c(NC(=S)NC(=O)c4ccccc4C)cc3n2)cc1 the results were TRPV1 ag 5, TRPV1 potentiator 1, A-T KAP1 phos 0% and IMPase Li cell 13µM*.
For NC(=O)[C@H]1CC2(CC(c3cccc(NC(=O)COc4ccc(Cl)cc4)c3)=NO2)CN1C(=O)CC(c1ccccc1)c1ccccc1 (some centres undefined) the results were TRPV1 ag -1, TRPV1 potentiator inconclusive and A-T KAP1 phos -13%.

High-throughput results as filed in PubChem.
